Experimental data published in PubChem BioAssay AID463173 (ICCB-Longwood Screening Facility, Harvard Medical School, 2010).
Hit rate of the full screen: of about 52,000 compounds, about 4,300 (8.3%) were called active. Cut-off read from the data, not from the text of the source: active = survival mostly below about 52% (no sharp cut-off); inactive = mostly above about 56%. This excerpt belongs to a sample that is enriched for actives.

Test system: DeltatarO mutant
Test: S. aureus survival, RN4220 and DeltatarO strains – OD600, teichoic acid synthesis inhibitors, primary screen (AID 463173)
Conditions: S. aureus RN4220 wild type/DeltatarO growth, OD600, 18 h, stronger effect = lower value, screened at 18.75 µg/mL (by protocol)

| Structure (SMILES) | survival |
| --- | --- |
| O=C(CCSCCc1ccccn1)Nc1cc(F)ccc1F | 79% (inactive) |
| Cc1ccnc(NCc2cccc3ccccc23)c1 | 93% (inactive) |
| COc1ccc(S(=O)(=O)Nc2cccc(-c3ccc(N4CCOCC4)nn3)c2)cc1F | 88% (inactive) |
| Cc1ccccc1C(=O)Nc1cccc(C(=O)OCc2cc(=O)n3c4c(sc3n2)CCCC4)c1 | 46% (active) |
| CC1CCCN(c2nc(-c3ccccc3O)nc3ccccc23)C1 (configuration not stated) | -6% (active) |
| Cc1cccc(-c2nc3c4ccccc4nc(NCc4ccc(F)cc4)n3n2)c1 | 84% (inactive) |
| CC(=O)Nc1cc(-c2nc3cc(Cl)ccc3o2)ccc1C | 51% (inactive) |
| O=S(=O)(NCCSc1nnnn1-c1ccccc1)c1ccc(F)cc1 | 76% (inactive) |
| Clc1cccc(-c2nnc(CN3CCN(c4ccccn4)CC3)o2)c1 | 82% (inactive) |
| O=C(c1cc2ccc3cccnc3c2[nH]1)N1CCN(c2cccc(C(F)(F)F)c2)CC1 | 0% (active) |
| O=C(Cn1ccc2cc(S(=O)(=O)N3CCCCCC3)ccc21)NCCc1ccccc1Cl | 88% (inactive) |
| CCOc1ccc(CNC(=O)c2ccc(NC(=O)N3CCCCc4ccccc43)cc2)cc1OC | 73% (inactive) |
| CC(=O)c1ccc(NC(=O)c2cc(C)nc3c2c(C)nn3-c2ccc(C)cc2)cc1 | 102% (inactive) |
| COc1cccc(-c2nnn(CCc3nn[nH]n3)n2)c1 | 84% (inactive) |
| Cc1cc(Cl)ccc1NC(=O)C1CCN(c2nnc(-n3c(C)ccc3C)s2)CC1 | 88% (inactive) |
| CCCCC(=O)Nc1nnc(S(=O)(=O)N(C)Cc2ccccc2)s1 | 91% (inactive) |
| O=C1CSC(N(c2ccccc2)c2ccccc2)=N1 | 96% (inactive) |
| Cc1ccccc1NS(=O)(=O)c1ccc(Br)s1 | 109% (inactive) |
| Cc1cccc(NS(=O)(=O)c2ccc3oc(=O)c4ncn(C)c4c3c2)c1C | 109% (inactive) |
| Cc1cccc(NC(=O)c2sc3ncnc(N(C)C4CCCCC4)c3c2C)c1C | 118% (inactive) |
| CN(Cc1ccccc1)C(=O)CSc1nc(-c2ccc(F)cc2)cc(C(F)(F)F)n1 | 31% (active) |
| CCOc1ccc(-c2nnc(SCC(=O)c3ccccc3)n2-c2ccccc2)cc1 | 136% (inactive) |
| CCOc1ccc(OCC)c(NC(=O)c2nnn(Cc3cc(Br)ccc3OC)c2N)c1 | 61% (inactive) |

| Structure (SMILES) | survival |
| --- | --- |
| Cc1cccc(C)c1NC(=O)c1csc2c1CCCC2 | 90% (inactive) |
| CCC(C(=O)Nc1cccc(C#N)c1)n1c(=O)c(-c2ccccc2NC(C)=O)nc2ccccc21 (configuration not stated) | 100% (inactive) |
| COc1cccc(Cn2nnc3c(=O)[nH]c(C4CCCN(C(=O)c5ccccc5Cl)C4)nc32)c1 (configuration not stated) | 80% (inactive) |
| COc1ccc(C2=C(C)C(=O)N(Cc3ccc(C(=O)NC(C)c4ccccc4)cc3)S2(=O)=O)cc1 (configuration not stated) | 91% (inactive) |
| CCOC(=O)c1cnc(NCc2ccc(Cl)cc2)c2ccccc12 | 91% (inactive) |
| Cc1ccc(C)c(Nc2ncnc3onc(C)c23)c1 | 81% (inactive) |
| CCCN(c1ccc(C(C)C)cc1)S(=O)(=O)c1ccc2c(c1)oc(=O)n2CC(=O)OCC | 73% (inactive) |
| CCOc1ccc(CC(=O)Nc2cccc(-c3nc4cccnc4s3)c2C)cc1 | 90% (inactive) |
| CCCSc1ncc(Cl)c(C(=O)Nc2sc3c(c2C(N)=O)CCCC3)n1 | 46% (active) |
| CCc1nn2c(-c3ccccc3OC)ccnc2c1-c1ccc(F)cc1 | 2% (active) |
| CC(C)c1ccc(CN(Cc2ccco2)c2cnc(S(C)(=O)=O)nc2C(=O)Nc2ccccc2)cc1 | 44% (active) |
| COC(=O)c1ccc(Nc2nc(-c3ccccc3Cl)nc3ccccc23)cc1 | 21% (active) |
| Cc1ccc(OCCCSc2nc(-c3ccc(C(C)(C)C)cc3)nc3cc(=O)[nH]n23)cc1C | 58% (inactive) |
| COC(=O)c1c(NC(=O)c2nc(SC)ncc2Cl)sc2c1CCCC2 | 85% (inactive) |
| Cc1ccc(CCNC(=O)c2cc(-c3ccc(Cl)cc3)n[nH]2)cc1 | 69% (inactive) |
| COc1ccc(-c2nc3cc(NC(=O)COc4ccccc4C)ccc3o2)cc1 | 60% (inactive) |
| CCNC(=O)c1ccc(-n2c(-c3ccccc3)cc3c2CCCCC3)cc1 | 43% (active) |
| CN(C)c1ccc(/C=N/c2nc3ccccc3o2)cc1 | 85% (inactive) |
| Cc1ccc(-c2nnc(Nc3cccc(O)c3)c3ccccc23)cc1S(=O)(=O)NCC1CCCO1 (configuration not stated) | 74% (inactive) |
| COc1ccc(-c2cc(C)no2)cc1S(=O)(=O)N1CCOc2ccccc21 | 73% (inactive) |
| COc1ccc(N2CCN(C(=O)Cc3noc4ccc(C)cc34)CC2)cc1 | 42% (active) |
| COc1ccc(C2CC(=O)c3cc(-c4nc(-c5ccc(C)cc5)cs4)c(=O)[nH]c3C2)cc1 (configuration not stated) | 76% (inactive) |
| CCc1[nH]nc2c1C1(C(=O)Nc3ccc(Cl)cc31)C(C#N)=C(N)O2 (configuration not stated) | 78% (inactive) |

| Structure (SMILES) | survival |
| --- | --- |
| CCc1ccccc1NC(=O)CSc1nc2ccccc2nc1Cc1cccc(OC)c1 | 86% (inactive) |
| CCCOc1ccc(CNC(=O)c2cc3ccccn3n2)cc1 | 116% (inactive) |
| CCN(c1ccc(C)cc1)S(=O)(=O)c1nnc(NC(=O)c2cccs2)s1 | 14% (active) |
| Cc1ccc(-n2nc(C(=O)Nc3cccc(C#N)c3)c3c4ccccc4n(C)c3c2=O)cc1 | 129% (inactive) |
| Cc1ccc(CNC(=O)Cn2c3ncccc3c(=O)n2-c2ccc(C)cc2)cc1 | 116% (inactive) |
| O=c1[nH]c(-c2ccc(S(=O)(=O)N3CCCC3)cc2)nc2sc3c(c12)CCCC3 | 120% (inactive) |
| CC(CNC(=O)c1ccc2c(c1)nc1n2CCCCC1)c1ccccc1 (configuration not stated) | 62% (inactive) |
| Cc1ccc2nc(-c3ccsc3)c(Nc3ccc(Cl)cc3)n2c1 | 73% (inactive) |
| CC1CCN(c2nc3ccc(C(=O)N4CCN(c5ccccc5)CC4)cc3s2)CC1 | 72% (inactive) |
| CCN1c2ccccc2-c2nc(SCC(=O)NCc3ccccc3)ncc2S1(=O)=O | 93% (inactive) |
| CCOC(=O)c1c(C)c(-c2ccccc2)n(CC(=O)Nc2cc(C)cc(C)c2)c1C | 80% (inactive) |
| COc1ccc(OC)c(NC(=O)c2ccc(-c3nc(COc4ccccc4)c(C)o3)cc2)c1 | 62% (inactive) |
| COc1ccc(CNCCC(c2ccccc2)c2ccc3c(c2)OCO3)cc1 (configuration not stated) | -14% (active) |
| CCOC(=O)c1ccc(Nc2c(-c3ccc(O)c(OC)c3)nc3nc[nH]n23)cc1 | 93% (inactive) |
| COc1cccc(NC(=O)c2cc(CN3CCOCC3)on2)c1 | 88% (inactive) |
| CNC(=O)c1ccc(NC(=O)COc2ccc(-c3nn(C)c(=O)c4ccccc34)cc2)cc1 | 62% (active) |
| CCC1(C)CC(=O)c2c(ccc3oc(C(=O)NCc4ccccc4)c(C)c23)O1 (configuration not stated) | 44% (active) |
| CC(=O)Nc1ccc(NC(=O)CCc2c(C)nc3c(c(C)nn3-c3ccc(C)cc3)c2C)cc1 | 114% (inactive) |
| N#Cc1cc(-c2ccc(Cl)cc2)no1 | 97% (inactive) |
| Cc1ccc(C(c2nnnn2C2CCCC2)N2CCc3ccccc32)cc1 (configuration not stated) | 100% (inactive) |
| CCOc1ccc(CCNC(=O)c2cn(-c3ccc(OC)cc3)c(=O)c3ccccc23)cc1OCC | 111% (inactive) |
| Cc1[nH]n2c(=O)cc(-c3ccc(Cl)cc3)nc2c1-c1ccccc1 | 3% (active) |
| Cc1ccc(S(=O)(=O)N(CC(O)Cn2c3ccccc3c3ccccc32)c2cccc(C(N)=O)c2)cc1 (configuration not stated) | 38% (active) |

| Structure (SMILES) | survival |
| --- | --- |
| COc1ccc(N2CCN(CCCNC(=O)C3COc4ccccc4C3)CC2)cc1 (configuration not stated) | 131% (inactive) |
| Cc1cc(C)c(NC(=O)Cn2nnc(C(=O)NCc3cccs3)c2N)c(C)c1 | 91% (inactive) |
| Cc1cc(C)cc(NC(=O)CSc2nc3nccnc3c(=O)n2CCc2c[nH]c3ccccc23)c1 | 38% (active) |
| CCOC(=O)c1cnc2ccc(OCC)cc2c1NCCc1ccc(OC)c(OC)c1 | 116% (inactive) |
| CCOc1ccc(NC(=O)Cn2c3ncccc3c(=O)n2-c2ccc(CC)cc2)cc1 | 85% (inactive) |
| Cc1ccc(Nc2nc3ccccc3c3nnc(C)n23)c(C)c1 | 70% (inactive) |
| CCOC(=O)C1CCCN(C(=O)c2c(C)nn(-c3ccc(F)cc3)c2-n2cccc2)C1 (configuration not stated) | 113% (inactive) |
| COc1ccccc1CNC(=O)C1CCN(S(=O)(=O)c2ccc3[nH]c(=O)ccc3c2)CC1 | 102% (inactive) |
| Cc1ccc(S(=O)(=O)c2cn(CC(=O)Nc3ccc4c(c3)OCO4)c3ccccc3c2=O)cc1C | 112% (inactive) |
| O=C(CSc1nc(-c2cccs2)nc2cc(=O)[nH]n12)Nc1ccccc1Cl | 76% (inactive) |
| O=c1oc2ccccc2c(N2CCN(c3ccccc3F)CC2)c1CN1CCCC1 | 89% (inactive) |
| Cc1ccc(CNC(=O)c2ccccc2NC(=O)c2nsc3ccccc23)cc1 | 60% (inactive) |
| CCC(CC)C(=O)Nc1cccc(-c2nc3ccccc3s2)c1 | 53% (inactive) |
| COc1ccc(C)cc1NS(=O)(=O)c1ccc2c3c(cccc13)C(=O)N2 | 58% (inactive) |
| CCCCOc1ccc(C2C(=O)N(C3CCCCC3)CC(=O)N2CCCC)cc1 (configuration not stated) | 89% (inactive) |
| Cc1ccc(NC(=O)Nc2nnc(N(C)C3CCCCC3)s2)c(Cl)c1 | 104% (inactive) |
| CCOc1ccc(NC(=O)CSc2nc(-c3ccc(OC)cc3)nc3c2Cc2c(CO)cnc(C)c2O3)cc1 | 79% (inactive) |
| NC(=O)/C=C/C(=O)Nc1ccc2c(c1)OCO2 | 33% (active) |
| Cc1ccccc1C(=O)N1CCCCC1CCN1CCCCC1 (configuration not stated) | 80% (inactive) |
| COc1ccc(CNC(=O)c2cc3cc4ccc(C)cc4nc3o2)cc1 | 74% (inactive) |
| CCn1c(=O)cc(OCC(=O)Nc2cc(OC)c(OC)c(OC)c2)c2ccccc21 | 47% (inactive) |
| Cc1cc(C(=O)Nc2c(C)nn(Cc3ccc(F)cc3)c2C)no1 | 156% (inactive) |
| CCCCNC(=O)c1ccc2c(c1)ncn2-c1cc(OC)ccc1OC | 112% (inactive) |
